Holding throughout (settings): mRNA level, 48 h; actives raise or lower the signal
Read-out in assay [1]: Bcl-2 (BAX) gene, BAX (gene 581)
Briefly: LTEA_HepaRG_BAX: Life Technologies and Expression Analysis (LTEA) Assay for Bcl-2 (BAX) gene using HepaRG (AID 2283470). The method in brief: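 Gene expression measured by Fluidigm qRT-PCR with three housekeeping genes for normalisation. HepaRG cells, plated 48 h beforehand, treated 48 h at up to 100 uM (8-point, half-log) in 0.5% DMSO. Bidirectional fitting versus DMSO.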

Read-out in assay [2]: adenosine kinase (ADK) gene, ADK (gene 132)
As to the kind of experiment: LTEA_HepaRG_ADK: Life Technologies and Expression Analysis (LTEA) Assay for adenosine kinase (ADK) gene using HepaRG (AID 2283471). The method, boiled down:
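Read-out is ADK transcript level measured by qRT-PCR and normalised to three housekeeping genes. Cells are human HepaRG, dosed for 48 h at up to 100 uM in 0.5% DMSO. Gain or loss of signal is fitted against DMSO controls.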

Read-out in assay [3]: Alpha-fetoprotein (AFP) gene, AFP (gene 174)
Briefly: LTEA_HepaRG_AFP: Life Technologies and Expression Analysis (LTEA) Assay for Alpha-fetoprotein (AFP) gene using HepaRG (AID 2283472). The method in brief:
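AFP transcript measured by TaqMan qRT-PCR with three housekeeping genes for normalization, after 48 h chemical treatment of HepaRG cells (top 100 uM, half-log steps, 0.5% DMSO). Gain or loss fitted against vehicle.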

Read-out in a further assay: BCL2L11 (gene 10018)
As to the kind of experiment: LTEA_HepaRG_BCL2L11: Life Technologies and Expression Analysis (LTEA) Assay for Bcl-2 (BCL2L11) gene using HepaRG (AID 2283473). The method in brief:
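Human hepatic HepaRG cultures are treated 48 h with test chemicals (maximum 100 uM, 0.5% DMSO vehicle). Expression of BCL2L11 is measured by qRT-PCR against ACTB, GAPDH and POLR2A, with activity in either direction scored relative to vehicle.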

Read-out in assay [4]: Apolipoprotein A-V (APOA5) gene, APOA5 (gene 116519)
Briefly: LTEA_HepaRG_APOA5: Life Technologies and Expression Analysis (LTEA) Assay for Apolipoprotein A-V (APOA5) gene using HepaRG (AID 2283474). The method in brief: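 Concentration-response of APOA5 expression in HepaRG: eight half-log doses to 100 uM, 48 h, qRT-PCR normalized to ACTB/GAPDH/POLR2A, bidirectional fitting with 0.5% DMSO as baseline.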

Read-out in assay [5]: Apoptosis regulator Bcl-2 (Homo sapiens) (UniProt P10415)
Briefly: LTEA_HepaRG_BCL2: Life Technologies and Expression Analysis (LTEA) Assay for Bcl-2 gene using HepaRG (AID 2283475). The method, boiled down: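 qRT-PCR of BCL2 transcript, normalized to three housekeeping genes (ACTB, GAPDH, POLR2A), after 48 h chemical exposure of HepaRG cells; concentrations top 100 uM with half-log dilutions, 0.5% DMSO vehicle, duplicates; changes up or down fitted relative to vehicle.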

Read-out in assay [6]: Bcl-2 (BID) gene, BID (gene 637)
As to the kind of experiment: LTEA_HepaRG_BID: Life Technologies and Expression Analysis (LTEA) Assay for Bcl-2 (BID) gene using HepaRG (AID 2283476). The method in brief: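 Duplicate 48 h treatments of HepaRG cells in serum-free induction medium spanned 100 uM downward in half-log steps, 0.5% DMSO. Transcript change quantified by qRT-PCR against three housekeeping genes, fitted up or down versus DMSO.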

Read-out in another assay: Caspase-3 (Homo sapiens) (UniProt P42574)
Briefly: LTEA_HepaRG_CASP3: Life Technologies and Expression Analysis (LTEA) Assay for cysteine-aspartic acid protease (CASP3) using HepaRG (AID 2283477). The method, boiled down: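 Transcript-level assay: CASP3 mRNA in human HepaRG after 48 h treatment, eight half-log concentrations from 100 uM in 0.5% DMSO, quantified by qRT-PCR.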

Read-out in assay [7]: Cytochrome P450 (CYP24A1), CYP24A1 (gene 1591)
Briefly: LTEA_HepaRG_CYP24A1: Life Technologies and Expression Analysis (LTEA) Assay for Cytochrome P450 (CYP24A1) using HepaRG (AID 2283478). The method, boiled down:
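Gene expression of CYP24A1 by TaqMan qRT-PCR in HepaRG after 48 h treatment, highest concentration 100 uM; activity fitted in both directions relative to DMSO vehicle.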

Read-out in assay [8]: cysteine-aspartic acid protease (CASP8), CASP8 (gene 841)
As to the kind of experiment: LTEA_HepaRG_CASP8: Life Technologies and Expression Analysis (LTEA) Assay for cysteine-aspartic acid protease (CASP8) using HepaRG (AID 2283480). The method in brief:
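Concentration-response in duplicate up to 100 uM (half-log steps, 0.5% DMSO) on differentiated HepaRG cultures for 48 h. Expression change of CASP8 mRNA is determined by TaqMan qRT-PCR with housekeeping-gene normalization.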

Read-out in assay [9]: Cytochrome P450 (CYP2B6), CYP2B6 (gene 1555)
As to the kind of experiment: LTEA_HepaRG_CYP2B6: Life Technologies and Expression Analysis (LTEA) Assay for Cytochrome P450 (CYP2B6) using HepaRG (AID 2283481). The method in brief: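 Human HepaRG, 48 h dosing, 0.5% DMSO vehicle, top dose 100 uM. CYP2B6 transcript by qRT-PCR, housekeeping-normalized, bidirectional curve fit.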

Read-out in assay [10]: Cytochrome P450 2C19 (Homo sapiens) (UniProt P33261)
Briefly: LTEA_HepaRG_CYP2C19: Life Technologies and Expression Analysis (LTEA) Assay for CYP2C19 using HepaRG (AID 2283482). The method, boiled down:
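Endpoint: CYP2C19 mRNA change, bidirectional fit vs 0.5% DMSO. Cells: HepaRG, 48 h exposure, eight-point series topping at 100 uM. Quantitation: qRT-PCR normalized to ACTB, GAPDH, POLR2A.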

Read-out in the next assay: CYP2C8 (gene 1558)
As to the kind of experiment: LTEA_HepaRG_CYP2C8: Life Technologies and Expression Analysis (LTEA) Assay for CYP2C8 using HepaRG (AID 2283483). The method in brief: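 This is a transcriptional endpoint in HepaRG cultures: 48 h exposure, highest concentration 100 uM. CYP2C8 mRNA is quantified by TaqMan qRT-PCR.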

Read-out in another assay: CYP2C9 (gene 1559)
As to the kind of experiment: LTEA_HepaRG_CYP2C9: Life Technologies and Expression Analysis (LTEA) Assay for CYP2C9 using HepaRG (AID 2283484). The method, boiled down: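 Eight-point concentration-response (highest 100 uM, half-log dilutions) in HepaRG cells for 48 h; CYP2C9 expression by qRT-PCR normalized to ACTB, GAPDH, POLR2A. Bidirectional fit, DMSO baseline.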

Read-out in the next assay: CYP2E1 (gene 1571)
As to the kind of experiment: LTEA_HepaRG_CYP2E1: Life Technologies and Expression Analysis (LTEA) Assay for CYP2E1 using HepaRG (AID 2283485). The method in brief:
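CYP2E1 transcript measured by Fluidigm qRT-PCR against three housekeeping genes in human HepaRG cells treated 48 h (top 100 uM, half-log steps, 0.5% DMSO vehicle). Gain or loss fitted relative to DMSO baseline.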

Read-out in assay [11]: Cytochrome P450 3A4 (Homo sapiens) (UniProt P08684)
As to the kind of experiment: LTEA_HepaRG_CYP3A4: Life Technologies and Expression Analysis (LTEA) Assay for CYP3A4 using HepaRG (AID 2283487). The method, boiled down: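 HepaRG, 48 h exposure, 8-pt CRC from 100 uM (half-log), 0.5% DMSO, duplicates; serum-free induction medium. Readout: CYP3A4 mRNA, qRT-PCR, ACTB/GAPDH/POLR2A normalization. Bidirectional fit vs DMSO.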

Read-out in assay [12]: DNA damage-inducible transcript 3 (DDIT3), DDIT3 (gene 1649)
As to the kind of experiment: LTEA_HepaRG_DDIT3: Life Technologies and Expression Analysis (LTEA) Assay for DNA damage-inducible transcript 3 (DDIT3) using HepaRG (AID 2283488). The method, boiled down: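 DDIT3 transcript was quantified by qRT-PCR with ACTB/GAPDH/POLR2A normalization after 48 h chemical treatment of differentiated HepaRG cells in 0.5% DMSO. Dosing was eight-point, half-log, top 100 uM, duplicate wells. Curves fitted bidirectionally versus DMSO.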

Read-out in assay [13]: Pro-epidermal growth factor (Homo sapiens) (UniProt P01133)
As to the kind of experiment: LTEA_HepaRG_EGF: Life Technologies and Expression Analysis (LTEA) Assay for Epidermal growth factor (EGF) using HepaRG (AID 2283489). The method in brief: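 Concentration-response mRNA assay: HepaRG cells dosed 48 h (max 100 uM, 0.5% DMSO), EGF measured by qRT-PCR and normalized to ACTB/GAPDH/POLR2A.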

Read-out in a further assay: CYP4A11 (gene 1579)
Briefly: LTEA_HepaRG_CYP4A11: Life Technologies and Expression Analysis (LTEA) Assay for CYP4A11 using HepaRG (AID 2283486). The method, boiled down:
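Human hepatic HepaRG cultures receive duplicate 48 h exposures across a concentration-response series topping at 100 uM. Expression changes in CYP4A11 are measured by qRT-PCR relative to DMSO controls.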

Molecules are shown by their SMILES. Calls of active or inactive are those of the source. The calls were made as follows: active = hit-call score of the fitted dose curve at least 0.9, where 1 is the maximum; inactive = score below 0.9.

Chain of Cytochrome P450 2C19 (Homo sapiens) (P33261 whole entry, looked up): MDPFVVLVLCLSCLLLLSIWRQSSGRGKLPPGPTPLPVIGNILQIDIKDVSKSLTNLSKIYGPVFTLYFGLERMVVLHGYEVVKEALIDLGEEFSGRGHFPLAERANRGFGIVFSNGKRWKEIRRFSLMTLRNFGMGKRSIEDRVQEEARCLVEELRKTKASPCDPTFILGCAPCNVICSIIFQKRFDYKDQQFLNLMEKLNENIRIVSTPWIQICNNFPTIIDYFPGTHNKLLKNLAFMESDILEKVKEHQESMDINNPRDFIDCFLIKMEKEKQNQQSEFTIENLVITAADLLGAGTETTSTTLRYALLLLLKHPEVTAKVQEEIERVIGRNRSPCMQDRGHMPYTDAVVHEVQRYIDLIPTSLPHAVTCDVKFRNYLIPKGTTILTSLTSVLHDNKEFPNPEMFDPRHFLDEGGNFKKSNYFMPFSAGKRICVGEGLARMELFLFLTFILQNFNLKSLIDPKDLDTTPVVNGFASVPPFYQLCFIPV
Chain of Cytochrome P450 3A4 (Homo sapiens) (P08684 whole entry, looked up): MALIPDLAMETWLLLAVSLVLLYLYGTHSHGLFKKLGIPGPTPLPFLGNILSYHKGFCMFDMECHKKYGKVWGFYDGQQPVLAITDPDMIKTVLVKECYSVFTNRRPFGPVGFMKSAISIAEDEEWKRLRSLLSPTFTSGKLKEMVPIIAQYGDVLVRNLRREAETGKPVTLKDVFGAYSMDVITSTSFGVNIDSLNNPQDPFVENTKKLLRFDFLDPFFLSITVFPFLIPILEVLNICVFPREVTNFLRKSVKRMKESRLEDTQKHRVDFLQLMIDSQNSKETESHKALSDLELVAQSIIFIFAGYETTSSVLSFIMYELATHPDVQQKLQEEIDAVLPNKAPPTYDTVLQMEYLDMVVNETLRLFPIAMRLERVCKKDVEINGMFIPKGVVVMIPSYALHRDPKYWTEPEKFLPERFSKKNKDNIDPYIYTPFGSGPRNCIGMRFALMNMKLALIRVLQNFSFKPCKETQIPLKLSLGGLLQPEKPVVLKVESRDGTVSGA
Chain of Caspase-3 (Homo sapiens) (P42574 whole entry, looked up): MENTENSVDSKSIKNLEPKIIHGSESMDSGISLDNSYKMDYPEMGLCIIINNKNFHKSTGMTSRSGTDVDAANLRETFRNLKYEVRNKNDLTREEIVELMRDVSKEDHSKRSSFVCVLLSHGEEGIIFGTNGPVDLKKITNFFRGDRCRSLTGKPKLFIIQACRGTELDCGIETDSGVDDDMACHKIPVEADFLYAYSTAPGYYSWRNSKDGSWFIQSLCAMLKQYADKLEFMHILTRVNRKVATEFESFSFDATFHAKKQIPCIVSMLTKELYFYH
Chain of Apoptosis regulator Bcl-2 (Homo sapiens) (P10415 whole entry, looked up): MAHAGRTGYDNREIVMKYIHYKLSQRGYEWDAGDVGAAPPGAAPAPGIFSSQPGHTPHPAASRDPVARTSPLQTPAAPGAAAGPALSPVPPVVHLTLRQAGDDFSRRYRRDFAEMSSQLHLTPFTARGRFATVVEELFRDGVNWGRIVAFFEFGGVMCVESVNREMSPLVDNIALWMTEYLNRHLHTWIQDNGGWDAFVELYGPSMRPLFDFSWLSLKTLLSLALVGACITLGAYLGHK

In the case of `O=P(O)(O)CCCl`, the outcome (in assay [1]; in assay [2]; in assay [3]; with BCL2L11 (gene 10018); in assay [4]; in assay [5]) was inactive. In addition, the outcome (in assay [6]; in the assay with Caspase-3 (Homo sapiens); in [7]; in assay [8]; in assay [9]; with CYP2C8 (gene 1558)) was inactive. The outcome (with CYP2C9 (gene 1559); with CYP2E1 (gene 1571); in assay [11]; in [12]; in assay [13]) was inactive. Further, the concentration at half-maximal activity (AC50) in assay [10] is 0.396 µM (active).

For the compound `COCC(=O)N(c1c(C)cccc1C)C(C)C(=O)OC` (configuration not stated), the outcome (in assay [1]; in assay [2]; in assay [3]; with BCL2L11 (gene 10018); in assay [4]; in assay [5]) was inactive. Further, the outcome (in assay [6]; with Caspase-3 (Homo sapiens); in assay [7]; in assay [8]; in the assay with CYP2C8 (gene 1558); with CYP2C9 (gene 1559)) was inactive. Moreover, the call (with CYP4A11 (gene 1579); in assay [12]; in assay [13]) was inactive. Further, the AC50 in [9] is 1.23 µM (active); in [10], 3.91 µM (active); with CYP2E1 (gene 1571), 50 µM (active).

`Nc1c(Cl)c(Cl)nc(C(=O)O)c1Cl`: the outcome (in [1]; in assay [2]; in assay [3]; with BCL2L11 (gene 10018); in assay [4]; in assay [5]) was inactive. The outcome (in assay [6]; in the assay with Caspase-3 (Homo sapiens); in [7]; in assay [8]; in assay [9]; in [10]) was inactive. For the same compound, the compound was called inactive (with CYP2C8 (gene 1558); with CYP2C9 (gene 1559); with CYP2E1 (gene 1571); in [11]; in assay [12]; in assay [13]).

For the compound `Cc1c(COC(=O)[C@@H]2[C@H](/C=C(\Cl)C(F)(F)F)C2(C)C)cccc1-c1ccccc1`, the call (in assay [1]; in assay [2]; with BCL2L11 (gene 10018); in assay [4]; in assay [5]; in [6]) was inactive. Also, the outcome (with Caspase-3 (Homo sapiens); in [7]; in [8]; in the assay with CYP2C9 (gene 1559); with CYP4A11 (gene 1579); in assay [13]) was inactive. The AC50 in [3] was 50 µM (active); in [10], 17.9 µM (active); with CYP2E1 (gene 1571), 48.2 µM (active); in [11], 11.3 µM (active); in [12], 81.2 µM (active).

As for `CCSC(=O)N1CCCCCC1`, the outcome (in [1]; in assay [2]; in assay [3]; with BCL2L11 (gene 10018); in assay [4]; in assay [5]) was inactive. The compound was classed as inactive (in assay [6]; with Caspase-3 (Homo sapiens); in assay [7]; in assay [8]; in assay [10]; in the assay with CYP2C8 (gene 1558)). Moreover, the outcome (with CYP2C9 (gene 1559); in the assay with CYP2E1 (gene 1571); in assay [12]; in [13]) was inactive. The values for the AC50 in assay [9] and in assay [11] were 2.93 µM (active) and 30 µM (active), respectively.

`CC(C)N1C(=O)N(c2ccccc2)CSC1=NC(C)(C)C`: the AC50 in assay [1] is 77.4 µM (active); in assay [3], 64.4 µM (active); in [4] it was 81.8 µM (active); in [5], 78.7 µM (active); in assay [9], 89.3 µM (active); in assay [10] it was 11.4 µM (active). The AC50 with CYP2C9 (gene 1559) is 83.3 µM (active); with CYP2E1 (gene 1571), 63.5 µM (active); in the assay with CYP4A11 (gene 1579), 67.6 µM (active); in assay [11], 12 µM (active); in assay [12], 73.8 µM (active). Further, the compound was called inactive (in assay [2]; with BCL2L11 (gene 10018); in assay [6]; with Caspase-3 (Homo sapiens); in assay [7]; in assay [8]). Moreover, the outcome in [13] was inactive.

Values taken from PubChem BioAssay (EPA / NIEHS).
